High-throughput results deposited in PubChem by National Center for Advancing Translational Sciences (NCATS).
KDM4E inh = qHTS Assay for Inhibitors of Human Jumonji Domain Containing 2E (JMJD2E) | Lysine-specific demethylase 4E (Homo sapiens), B2RXH2 | JMJD2E catalytic domain, FDH-coupled NADH fluorescence (FDH is formaldehyde dehydrogenase) | Potency, µM (titrated, usually from 57.1 µM), without a hit: top-dose activity change, negative = inhibition, hits mostly inhibitors | 1.6% of 230,000 active | AID 2147, 2009; active = well fitted inhibition curve with a large enough effect, not every such curve was filed as active; inconclusive = small, poorly fitted or top-dose-only effect, or another doubt; inactive = no such curve, though single readings can be large or run the other way;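 also: 0% = wells with enzyme and -100% = buffer wells without enzyme; nearly all actives have a fitted effect of over 50% in size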
Target sequence (B2RXH2 1-337 limits assumed): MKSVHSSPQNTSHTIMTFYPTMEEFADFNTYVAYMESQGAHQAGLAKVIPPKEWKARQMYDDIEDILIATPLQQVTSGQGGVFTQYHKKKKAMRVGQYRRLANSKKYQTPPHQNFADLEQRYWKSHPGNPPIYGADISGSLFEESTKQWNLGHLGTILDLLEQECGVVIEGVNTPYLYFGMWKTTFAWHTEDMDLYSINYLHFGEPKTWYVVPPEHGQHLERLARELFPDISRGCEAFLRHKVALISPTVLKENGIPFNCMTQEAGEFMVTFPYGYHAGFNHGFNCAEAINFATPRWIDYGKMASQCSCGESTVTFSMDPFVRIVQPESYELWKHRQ
APE1 inh-1 = qHTS Assay for Inhibitors of the Human Apurinic/apyrimidinic Endonuclease 1 (APE1). DNA repair nuclease/redox regulator APEX1 (Homo sapiens), P27695. recombinant APE1, TAMRA/BHQ-2 abasic DNA cleavage fluorescence. Potency, µM (highest dose often 65.8 µM), inactives show at the highest dose activity change, negative = inhibition, actives largely listed as inhibitors. 0.35% of 350,000 active;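 also: plate controls were vehicle for no effect and reference inhibitor for full effect; nearly all actives have a fitted effect of over 55% in size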
Target sequence (P27695 whole entry, looked up): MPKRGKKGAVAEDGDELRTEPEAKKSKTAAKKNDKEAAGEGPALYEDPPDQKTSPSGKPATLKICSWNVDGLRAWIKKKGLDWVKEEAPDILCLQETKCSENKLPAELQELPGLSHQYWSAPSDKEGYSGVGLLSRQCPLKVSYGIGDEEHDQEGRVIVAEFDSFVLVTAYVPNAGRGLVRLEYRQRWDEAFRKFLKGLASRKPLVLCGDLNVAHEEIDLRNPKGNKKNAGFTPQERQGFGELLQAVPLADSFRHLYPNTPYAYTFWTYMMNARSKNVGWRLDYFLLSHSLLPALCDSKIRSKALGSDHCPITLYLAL
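Readout is kinetic fluorescence (ex 525, em 598 nm) from cleavage of 50 nM TAMRA/BHQ-2 THF abasic duplex by 0.75 nM APE1, compound added 15 min beforehand at RT.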
L3MBTL1 block = qHTS Assay for the Inhibitors of L3MBTL1; Lethal(3)malignant brain tumor-like protein 1 (Homo sapiens), Q9Y468; AlphaScreen L3MBTL1–H3K9me1 peptide binding; Potency, µM (titrated, usually from 57.1 µM), for the others: at the highest dose activity, negative = inhibition, most hits filed as inhibitors; 0.66% of 230,000 active; AID 485360, 2010; also: nearly all actives have a fitted effect of over 60% in size
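L3MBTL1 50 nM + b-AHA-H3(1-15)K9me1 75 nM, 30 min RT; compound added, 30 min RT; streptavidin donor/Ni-chelate acceptor beads 10 ug/mL each final, 30 min RT dark; AlphaScreen read.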
BLM helicase inh = qHTS Assay for Inhibitors of Bloom's syndrome helicase (BLM); 0.2% of 350,000 active; RecQ-like DNA helicase BLM (Homo sapiens), P54132; Potency, µM (highest dose often 56.1 µM), inactives show at the top dose activity change, negative = inhibition, hits mostly inhibitors; recombinant BLM DNA unwinding, fluorescence dequenching;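 also: plate controls were vehicle for no effect and no enzyme for full effect; nearly all actives have a fitted effect of over 35% in size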
RECQ1 inh = qHTS Assay for Inhibitors of RecQ-Like Dna Helicase 1 (RECQ1) | Potency, µM (series often up to 57.3 µM), for inactives: at the top dose activity, negative = inhibition, most hits filed as inhibitors | AID 2549, 2010 | 0.54% of 240,000 active | RECQ1 DNA unwinding, red fluorescence kinetic read;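 also: plate controls were vehicle for no effect and no enzyme for full effect; nearly all actives have a fitted effect of over 30% in size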
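50 nM RECQ1T1 preincubated 15 min with compound in Tris pH 8.0 buffer with MgCl2, DTT, Tween-20 and 2.5 ug/ml poly(dI-dC); started with 200 nM TAMRA/BHQ-2 forked duplex and 2 mM ATP. Unwinding read as fluorescence (525/598 nm), two reads 2 h apart.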
DNA dye displace = Counterscreen for APE1 Inhibitors: Fluorescent Dye Displacement Assay; shares compounds with APE1 inh-1; DNA fluorescent dye displacement counterscreen, fluorescence; Potency, µM (highest dose often 28.5 µM), inactives show at the highest dose activity change, negative = inhibition, hits mostly inhibitors; 7% of 480 active;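 also: loss of thiazole orange fluorescence as the dye is displaced from duplex DNA; 0% = ThO with dsDNA and no compound and -100% = ThO without dsDNA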
EndoIV counter = Counterscreen for APE1 Inhibitors: qHTS Assay for Inhibitors of Endonuclease IV; Potency, µM (highest dose often 27.1 µM), for inactives: at the highest dose activity change, negative = inhibition, hits mostly inhibitors; shares compounds with APE1 inh-1; E. coli Endo IV, fluorogenic AP-site DNA cleavage; 4% of 560 active; AID 2565, 2010;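 also: plate controls were uninhibited enzyme wells for no effect and no enzyme buffer wells for full effect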
APE1 inh-2 = Confirmation qHTS Assay for Inhibitors of the Human Apurinic/apyrimidinic Endonuclease 1 (APE1) | AID 2572, 2010 | 44% of 750 active | Potency, µM (titrated, usually from 57.1 µM), without a hit: at the highest dose activity change, negative = inhibition, usual class: inhibitors | purified APE1, fluorogenic abasic-site DNA cleavage | shares compounds with APE1 inh-1; also: nearly all actives have a fitted effect of over 30% in size
APE1 FP = qHTS FP-Based Assay for Inhibitors of the Human Apurinic/apyrimidinic Endonuclease 1 (APE1). APE1 binding to TAMRA-labelled double-stranded DNA, fluorescence polarization displacement. shares compounds with APE1 inh-1. Potency, µM (titrated, usually from 28.5 µM), without a hit: at the top dose activity, negative = inhibition, hits mostly inhibitors. 7% of 480 active
* hit, by the source's call; i = inactive; ? = inconclusive; . = no result shown; [ ] = dose if it differs, or a comment. Many of the other results were omitted from the sample, so hits are more common in it than they were. Unless noted, calls follow the shape of the dose curve; as a rule, active = well fitted curve in the direction sought with a large enough effect; inconclusive = small, poorly fitted or top-dose-only effect, or another doubt; inactive = no such curve, though single readings can be large; an effect the other way counts as inactive or inconclusive. Unless noted, % is scaled to controls: 0 for no effect and ±100 for the full control effect; potency is read from the fitted curve at half-maximal effect.

SMILES	KDM4E inh	APE1 inh-1	L3MBTL1 block	BLM helicase inh	RECQ1 inh	DNA dye displace	EndoIV counter	APE1 inh-2	APE1 FP
CCC(CC)C(=O)Nc1nnc(S(=O)(=O)Nc2ccc(OC)cc2)s1	.	9.5%	.	-0.6%	.	.	.	.	.
CC#CC(=O)N1CCC(CCc2ccccc2)(C(=O)OCC)CC1	-2.3%	-1.8%	-1.7%	-3.4%	i	.	.	.	.
Cc1ccccc1CNC(=O)c1cc2cccc3c2n1CC(C)S3 (centres undefined)	.	.	.	-11.2%	.	.	.	.	.
N#Cc1c(-n2ncnc2-c2ccc(Br)cc2)sc2c1CCCCC2	.	.	.	-1.5%	.	.	.	.	.
COc1ccccc1N1CCN(CC(=O)Nc2ccc(-n3cnnn3)cc2)CC1	?	-4.9%	.	-4.0%	1.4%	.	.	.	.
CS(=O)(=O)C1=NSC2=NC(=O)/C(=C\c3cccn3-c3ccc(Cl)cc3)C(=N)N21	?	?	-25.4%	?	-19.5%	.	.	14.1µM*	.
C[C@@H](NC(=O)c1nc[nH]c1C(=O)N[C@@H](Cc1ccccc1)C(=O)OCc1ccccc1)c1ccccc1	0.2%	-2.5%	-16.3%	-15.0%	-25.9%	.	.	.	.
O=C(NCCCN1CCCC1=O)c1ccc(OCc2ccccc2)cc1	1.1%	6.1%	.	-3.2%	-2.2%	.	.	.	.
Cc1nc(-c2ccc(O)c(O)c2)cs1	15.8µM*	3.16µM*	.	0.5%	?	0.7%	183.4%	-8.0%[24.4 µM]	-3.4%
CN(C)S(=O)(=O)c1cccc(C(=O)C2=C3SC=C(c4ccccc4)N3CC2)c1	-4.2%	8.9%	-2.8%	-6.7%	?	.	.	.	.
COc1cccc(/C=C2\SC(=O)NC2=O)c1OCc1ccc(C(=O)O)cc1	-6.3%	?	2.1%	-1.1%	i	.	.	-21.9%	.
C[C@@H]1O[C@@H](O[C@H]2[C@H](O)[C@@H](O)[C@H](Oc3c(-c4ccc(O)c(O)c4)oc4cc(O)cc(O)c4c3=O)O[C@@H]2CO)[C@H](O)[C@H](O)[C@H]1O	.	4.0%	?	.	.	.	.	.	.
Cc1ccc(Cl)cc1NC(=O)CCn1cnc2ccccc2c1=O	.	.	.	-1.3%	.	.	.	.	.
N#C/C(=C/c1ccc(O)cc1)C(=O)NCc1ccc(Cl)cc1	.	20.4%	.	-12.9%	.	.	.	.	.
COc1ccc(OC)c(/C(C)=N/Nc2ccc(C(=O)O)cc2)c1	?	28.2µM*	-16.0%	-4.2%	-15.5%	-0.5%	2.5%	?	-13.9%
NC(=O)c1ccc2nc(NC(=O)c3ccc(N)cc3)sc2c1	?	-3.9%	-6.5%	-8.5%	-22.3%	.	.	?	.
S=c1[nH]nc(-c2cc(-c3ccccc3)n[nH]2)n1/N=C/c1ccc(Cl)c(Cl)c1	-18.0%	3.7%	-17.5%	-13.4%	-3.1%	.	.	39.8µM*	.
O=C(Nc1nnc(C23CC4CC(CC(C4)C2)C3)s1)c1ccc(N2C(=O)CCC2=O)cc1	8.1%	10µM*	?	-2.9%	-17.2%	.	.	-22.6%	.
Cc1nc2ccccc2nc(C)c1=NOCc1cccc(F)c1	-0.8%	-3.7%	-3.2%	-8.1%	-0.2%	.	.	.	.
COc1ccc(C(=O)N2CCN(c3cccc(Cl)c3)CC2)cc1S(=O)(=O)NC1CC1	.	13.6%	-2.0%	.	.	.	.	.	.
Cc1ccc(NC(=O)C2CCCN(c3ncnc4c3nc3n4CCCCC3)C2)nc1 (centres undefined)	.	-11.0%	.	-8.1%	.	.	.	.	.
COC(=O)c1ccc2c(=O)[nH]c(COC(=O)c3cccc(S(=O)(=O)N4CCOCC4)c3)nc2c1	.	0.0%	-2.0%	.	.	.	.	.	.
CC(=O)Nc1ccc(C(=O)Nc2nc(-c3cccnc3)cs2)cc1	?	5.2%	7.2%	-3.8%	-10.8%	.	.	-22.5%	.
O=C(Nc1ccccc1Cl)C1Cc2ccccc2O/C1=N\O (centres undefined)	.	44.1%	.	-1.8%	.	.	.	.	.
O=C(NC1=NCCS1)c1ccncc1	-4.1%	-2.1%	-3.9%	-4.7%	i	.	.	.	.
SMILES	KDM4E inh	APE1 inh-1	L3MBTL1 block	BLM helicase inh	RECQ1 inh	DNA dye displace	EndoIV counter	APE1 inh-2	APE1 FP
COc1ccc2[nH]c(C(=O)O)c(CCN3C(=O)c4cccc([N+](=O)[O-])c4C3=O)c2c1	-8.4%	?	7.1%	-28.3%	-7.0%	.	.	39.8µM*	.
COc1cc(/C=N/Nc2ccc(C(=O)O)cc2)ccc1O	?	14.1µM*	.	3.0%	i	-8.9%	4.7%	14.1µM*	12.9%
O=C1c2cccc3c(Cl)ccc(c23)C(=O)N1O	1.8%	?	-3.4%	-0.7%	-4.9%	-5.0%	-2.1%	-18.5%[24.4 µM]	-102.4%
O=c1oc2c3c4c(cc2s1)CCCN4CCC3	?	28.2µM*	.	?	28.2µM*	0.5%	46.2%	15.8µM*	-0.8%
CC1=CCC2C(=O)N(c3nc4ccccc4n3C)C(=O)C2C1 (centres undefined)	1.9%	?	.	3.3%	-11.6%	.	.	39.8µM*	.
Oc1ccc(/C=N/N2CCOCC2)c(O)c1O	25.1µM*	7.08µM*	14.1µM*	-7.5%	11.8%	-5.4%	20.5%	?	-13.4%
Cc1c(Br)c(O)c(Br)c2sc(=O)oc12	31.6µM*	?	35.5µM*	-15.0%	22.4µM*	4.1%	16.5%	-7.3%[24.4 µM]	1.0%
Cc1noc(C)c1C(=O)N1CCN(S(=O)(=O)c2ccc(F)cc2)CC1	6.6%	-7.0%	-4.1%	-0.9%	-3.6%	.	.	.	.
Cn1nc(C(C)(C)C)cc1NC(=O)Nc1cc(Cl)cc(Cl)c1	-3.9%	10.6%	8.6%	-15.5%	-12.1%	.	.	.	.
COc1ccccc1CNc1ccnc(-c2ccc3c(c2)OCO3)n1	?	-6.5%	.	-7.6%	-5.8%	.	.	.	.
